PubChem BioAssay (EPA / NIEHS)
Activity calls are given as the source filed them. How the source made its calls: active means hit-call score of the fitted dose curve at least 0.9, where 1 is the maximum; inactive means score below 0.9.

Tests used:
[1] = ATG_CRE_CIS: Attagene CIS-FACTORIAL HepG2 Assay for human cAMP Responsive Element (CRE) binding protein 3 (AID 2282926); settings: HepG2 CRE cis-reporter, Attagene multiplexed mRNA; actives raise or lower the signal
In short: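 Assay format: transient reporter transfection of HepG2, 24 h treatment, total RNA isolation with DNase I step. Reporter abundance read by fluorescence after PCR and capillary separation; DMSO-normalised gain or loss fitting.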

[2] = molecular target: CCAAT/enhancer-binding protein beta (Homo sapiens) (UniProt P17676); assay: ATG_C_EBP_CIS: Attagene CIS-FACTORIAL HepG2 Assay for human CCAAT/Enhancer Binding Protein (C/EBP) beta (AID 2282927); settings: HepG2 Attagene cis-factorial transcription factor reporter; actives raise or lower the signal
Sequence of CCAAT/enhancer-binding protein beta (Homo sapiens) (P17676 whole entry, looked up): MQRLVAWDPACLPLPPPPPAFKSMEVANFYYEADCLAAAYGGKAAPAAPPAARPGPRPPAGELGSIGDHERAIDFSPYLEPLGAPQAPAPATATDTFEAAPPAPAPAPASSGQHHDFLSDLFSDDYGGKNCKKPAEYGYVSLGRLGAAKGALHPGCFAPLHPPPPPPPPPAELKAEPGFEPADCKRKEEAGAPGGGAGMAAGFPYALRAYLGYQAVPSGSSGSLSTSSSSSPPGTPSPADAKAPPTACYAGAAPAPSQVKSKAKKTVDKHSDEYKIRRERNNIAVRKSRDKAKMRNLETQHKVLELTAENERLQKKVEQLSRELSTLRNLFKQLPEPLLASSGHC
In short: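 RT-PCR/capillary electrophoresis fluorescence of reporter mRNA, 24 h post-dose, in HepG2 cells carrying transfected cis-promoter reporter units. Bidirectional curve fitting against DMSO baseline captures gain or loss of signal.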

[3] = ATG_DR4_LXR_CIS: Attagene CIS-FACTORIAL HepG2 Assay for human Liver X Receptor (LXR), DR4 submotif (AID 2282929); settings: HepG2 Attagene DR4 cis-reporter, mRNA transcription; actives raise or lower the signal
In short: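 Cells were transfected with multiple reporter transcription units, exposed to chemicals for 24 hours, then lysed for RNA. Reporter mRNA induction was measured by RT-PCR with capillary electrophoresis detection and fitted in both directions relative to DMSO.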

[4] = molecular target: Aryl hydrocarbon receptor (Homo sapiens) (UniProt P35869); assay: ATG_Ahr_CIS: Attagene CIS-FACTORIAL HepG2 Assay for human Aryl Hydrocarbon Receptor (Ahr) (AID 2282930); settings: HepG2 AhR cis-factorial reporter transcription; actives raise or lower the signal
Sequence of Aryl hydrocarbon receptor (Homo sapiens) (P35869 whole entry, looked up): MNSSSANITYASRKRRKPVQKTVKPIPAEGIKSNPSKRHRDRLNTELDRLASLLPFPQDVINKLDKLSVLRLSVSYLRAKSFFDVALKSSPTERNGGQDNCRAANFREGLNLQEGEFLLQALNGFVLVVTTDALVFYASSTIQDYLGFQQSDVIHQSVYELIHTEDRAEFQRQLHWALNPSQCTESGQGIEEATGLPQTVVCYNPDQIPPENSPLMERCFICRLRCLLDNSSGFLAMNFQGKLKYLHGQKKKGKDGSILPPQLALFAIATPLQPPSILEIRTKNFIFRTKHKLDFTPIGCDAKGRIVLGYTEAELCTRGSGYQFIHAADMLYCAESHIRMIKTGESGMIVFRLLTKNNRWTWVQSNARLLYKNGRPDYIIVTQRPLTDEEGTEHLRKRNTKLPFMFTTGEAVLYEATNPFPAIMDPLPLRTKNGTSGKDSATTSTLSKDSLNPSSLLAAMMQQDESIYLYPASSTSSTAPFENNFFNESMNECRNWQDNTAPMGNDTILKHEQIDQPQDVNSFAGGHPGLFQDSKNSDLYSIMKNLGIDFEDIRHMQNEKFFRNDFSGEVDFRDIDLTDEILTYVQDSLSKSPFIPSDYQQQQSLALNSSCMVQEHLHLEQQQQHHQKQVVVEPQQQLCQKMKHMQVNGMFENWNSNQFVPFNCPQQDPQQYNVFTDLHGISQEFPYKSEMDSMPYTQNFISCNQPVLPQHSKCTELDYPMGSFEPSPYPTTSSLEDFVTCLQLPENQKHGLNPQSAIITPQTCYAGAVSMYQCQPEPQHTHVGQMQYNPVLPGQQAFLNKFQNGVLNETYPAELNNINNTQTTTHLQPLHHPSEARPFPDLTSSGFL
In short: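 HepG2 cells transiently transfected with cis-element-driven multiplexed reporter transcription units; endogenous transcription factor activity measured as reporter mRNA 24 h after dosing. RT-PCR, 6-FAM labelling, HpaI digestion, capillary electrophoresis; bidirectional fitting versus DMSO baseline.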

[5] = ATG_AP_2_CIS: Attagene CIS-FACTORIAL HepG2 Assay for human Activator Protein 2 (AP-2) (AID 2282932); settings: HepG2 AP-2 cis-reporter, Attagene transcription factor profiling; actives raise or lower the signal
In short: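 Cells (HepG2) transfected with promoter-driven reporter constructs, treated 24 h. Total RNA reverse-transcribed, reporter cDNA PCR-amplified, FAM-labelled by primer extension, digested, resolved by capillary electrophoresis. Activity fitted both directions versus DMSO.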

[6] = ATG_BRE_CIS: Attagene CIS-FACTORIAL HepG2 Assay for human Bone Morphogenetic Protein (BMP) Response Element (BRE) (AID 2282933); settings: HepG2 BMP response element reporter, Attagene transcription factor profiling; actives raise or lower the signal
In short: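 Transient MRTU transfection of human HepG2 liver cells; 24 h compound treatment; total RNA isolated, reverse-transcribed, PCR-amplified, 6-FAM labelled, HpaI-cut, capillary electrophoresis. DMSO = negative control/baseline, bidirectional fit.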

[7] = ATG_E_Box_CIS: Attagene CIS-FACTORIAL HepG2 Assay for human Enhancer Box (E-box) (AID 2282936); settings: HepG2 E-box cis-reporter transcription, actives raise or lower the signal
In short: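 Endogenous transcription factor activity was sensed in human HepG2 liver cells through transfected cis-promoter reporter units. After 24 h of dosing, total RNA was reverse-transcribed and reporter cDNA resolved by capillary electrophoresis.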

[8] = ATG_M_61_CIS: Attagene CIS-FACTORIAL HepG2 Assay for M61 Transcription Factor (Internal Marker) (AID 2282937); settings: HepG2 Attagene CIS-FACTORIAL M61 internal marker reporter; actives raise or lower the signal
In short: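 Cells were transfected with reporter units under cis-regulatory promoters, treated with chemicals for 24 h, then lysed for RNA. Reporter transcripts were quantified by RT-PCR and capillary electrophoresis, and activity was fitted bidirectionally against DMSO.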

[9] = ATG_M_19_CIS: Attagene CIS-FACTORIAL HepG2 Assay for M19 Transcription Factor (Internal Marker) (AID 2282939); settings: HepG2 Attagene CIS-FACTORIAL M19 internal marker reporter; actives raise or lower the signal
In short: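 Transfect HepG2 with MRTU reporter library → dose chemical, 24 h → isolate total RNA, reverse-transcribe with oligo(dT) → PCR, 6-FAM label, HpaI cut (2 h, 37 C) → capillary electrophoresis. Bidirectional fit vs DMSO.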

[10] = ATG_Ets_CIS: Attagene CIS-FACTORIAL HepG2 Assay for human Erythroblast Transformation Specific (ETS) (AID 2282941); settings: HepG2 ETS cis-reporter transcription, actives raise or lower the signal
In short: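 Multiplexed reporter transcript profiling: HepG2, 24 h treatment, total RNA to cDNA, PCR, 6-FAM labelling, HpaI cut, capillary electrophoresis. Gain- or loss-of-signal fitted against DMSO.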

[11] = molecular target: Hepatocyte nuclear factor 3-beta (Homo sapiens) (UniProt Q9Y261); assay: ATG_FoxA2_CIS: Attagene CIS-FACTORIAL HepG2 Assay for human Forkhead box A2 (FOXA2) (AID 2282942); settings: HepG2 cis-reporter transcription factor activity, 24 h; actives raise or lower the signal
Sequence of Hepatocyte nuclear factor 3-beta (Homo sapiens) (Q9Y261 whole entry, looked up): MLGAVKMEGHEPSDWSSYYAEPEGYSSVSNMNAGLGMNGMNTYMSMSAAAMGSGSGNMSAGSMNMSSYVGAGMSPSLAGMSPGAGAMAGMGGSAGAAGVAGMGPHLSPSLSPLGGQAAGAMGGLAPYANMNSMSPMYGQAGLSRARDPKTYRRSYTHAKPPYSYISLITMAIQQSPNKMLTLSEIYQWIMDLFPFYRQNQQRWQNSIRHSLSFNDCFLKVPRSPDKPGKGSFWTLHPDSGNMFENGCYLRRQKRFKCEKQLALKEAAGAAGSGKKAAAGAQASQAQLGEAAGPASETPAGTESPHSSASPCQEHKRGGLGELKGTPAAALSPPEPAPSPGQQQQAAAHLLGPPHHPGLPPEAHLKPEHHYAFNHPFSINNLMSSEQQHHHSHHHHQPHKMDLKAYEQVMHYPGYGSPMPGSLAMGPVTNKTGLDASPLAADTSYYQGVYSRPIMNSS
In short: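 Endogenous transcription factor activity was read in HepG2 cells carrying transiently transfected cis-promoter reporter units. After 24 h dosing, reporter mRNA was quantified by RT-PCR and capillary electrophoresis, and values fitted bidirectionally versus DMSO.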

[12] = ATG_FoxO_CIS: Attagene CIS-FACTORIAL HepG2 Assay for human Forkhead box O (FoxO) (AID 2282943); settings: HepG2 Attagene cis-reporter, FoxO element, mRNA; actives raise or lower the signal
In short: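 HepG2 cells transiently transfected with cis-promoter-driven multiple reporter transcription units; 24 h after chemical dosing, reporter mRNA quantified by RT-PCR, fluorescent primer extension, HpaI digestion and capillary electrophoresis. Bidirectional fitting versus DMSO baseline.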

[13] = ATG_GATA_CIS: Attagene CIS-FACTORIAL HepG2 Assay for human GATA Binding Protein (AID 2282944); settings: HepG2 GATA cis-element reporter, Attagene multiplex mRNA; actives raise or lower the signal
In short: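 Transient MRTU transfection, HepG2, 24 h compound exposure. Total RNA → oligo(dT) RT → PCR → 6-FAM primer extension → HpaI cut → CE. Bidirectional fit vs DMSO.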

[14] = ATG_GLI_CIS: Attagene CIS-FACTORIAL HepG2 Assay for human Zinc Finger Protein GLI1 (AID 2282945); settings: HepG2, Attagene cis-factorial reporter mRNA, GLI element; actives raise or lower the signal
In short: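 HepG2 cells transiently transfected with cis-promoter multiplexed reporter units report endogenous transcription factor activity. After 24 h chemical exposure, reporter mRNA was quantified by RT-PCR, 6-FAM labelling, HpaI digestion and capillary electrophoresis, with bidirectional fitting against DMSO.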

[15] = ATG_AP_1_CIS: Attagene CIS-FACTORIAL HepG2 Assay for human Activator Protein 1 (AP-1) (AID 2282931); settings: HepG2 Attagene cis-factorial AP-1 reporter mRNA; actives raise or lower the signal
In short: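 Endogenous transcription-factor activity in human HepG2 liver cells is read through a cis-promoter reporter transcript, sampled 24 h after dosing. Detection uses RT-PCR with capillary electrophoresis; values come from bidirectional fitting relative to DMSO.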

[16] = molecular target: Transcription factor E2F1 (Homo sapiens) (UniProt Q01094); assay: ATG_E2F_CIS: Attagene CIS-FACTORIAL HepG2 Assay for human E2F Transcription Factor 1 (AID 2282935); settings: HepG2 Attagene cis-reporter, E2F reporter RNA transcripts; actives raise or lower the signal
Sequence of Transcription factor E2F1 (Homo sapiens) (Q01094 whole entry, looked up): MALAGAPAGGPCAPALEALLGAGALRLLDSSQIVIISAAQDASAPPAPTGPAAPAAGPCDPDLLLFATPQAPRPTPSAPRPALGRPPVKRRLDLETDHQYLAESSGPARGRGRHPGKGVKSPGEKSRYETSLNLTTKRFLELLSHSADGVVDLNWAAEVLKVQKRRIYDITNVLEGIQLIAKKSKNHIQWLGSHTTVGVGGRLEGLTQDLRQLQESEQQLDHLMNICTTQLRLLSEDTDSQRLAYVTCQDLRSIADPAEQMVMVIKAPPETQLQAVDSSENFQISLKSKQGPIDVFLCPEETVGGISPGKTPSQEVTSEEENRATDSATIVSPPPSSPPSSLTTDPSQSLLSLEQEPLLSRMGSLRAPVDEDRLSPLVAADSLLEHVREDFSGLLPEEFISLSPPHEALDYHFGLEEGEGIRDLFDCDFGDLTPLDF
In short: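 First, HepG2 cells were transfected with reporter transcription units. Next, they were dosed for 24 h. Then RNA was isolated, converted to cDNA, PCR-amplified, FAM-labeled, HpaI-digested and analyzed by capillary electrophoresis.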

[17] = ATG_EGR_CIS: Attagene CIS-FACTORIAL HepG2 Assay for human Early Growth Response 1 (EGR1) (AID 2282938); settings: HepG2 Attagene CIS-FACTORIAL EGR reporter mRNA; actives raise or lower the signal
In short: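 Endogenous TF activity in HepG2 liver cells was gauged through cis-promoter reporter constructs transiently transfected. After 24 h dosing, reporter mRNA was quantified by RT-PCR and capillary electrophoresis, and curves fitted in both directions versus DMSO.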

[18] = ATG_ERE_CIS: Attagene CIS-FACTORIAL HepG2 Assay for Estrogen Response Element (ERE) (AID 2282940); settings: HepG2 ERE cis-reporter, Attagene RNA transcript; actives raise or lower the signal
In short: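 Transient MRTU transfection of human HepG2; cis-element promoters; 24 h dosing; total RNA → RT (oligo dT) → PCR → 6-FAM primer extension → HpaI digest → CE fluorescence. Bidirectional fit, DMSO baseline.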

[19] = molecular target: Retinoic acid receptor alpha (Homo sapiens) (UniProt P10276); assay: ATG_DR5_RAR_CIS: Attagene CIS-FACTORIAL HepG2 Assay for human Retinoic Acid Receptor Alpha (RARE), DR5 submotif (AID 2282934); settings: HepG2 Attagene cis-factorial RARE DR5 reporter, mRNA; actives raise or lower the signal
Sequence of Retinoic acid receptor alpha (Homo sapiens) (P10276 whole entry, looked up): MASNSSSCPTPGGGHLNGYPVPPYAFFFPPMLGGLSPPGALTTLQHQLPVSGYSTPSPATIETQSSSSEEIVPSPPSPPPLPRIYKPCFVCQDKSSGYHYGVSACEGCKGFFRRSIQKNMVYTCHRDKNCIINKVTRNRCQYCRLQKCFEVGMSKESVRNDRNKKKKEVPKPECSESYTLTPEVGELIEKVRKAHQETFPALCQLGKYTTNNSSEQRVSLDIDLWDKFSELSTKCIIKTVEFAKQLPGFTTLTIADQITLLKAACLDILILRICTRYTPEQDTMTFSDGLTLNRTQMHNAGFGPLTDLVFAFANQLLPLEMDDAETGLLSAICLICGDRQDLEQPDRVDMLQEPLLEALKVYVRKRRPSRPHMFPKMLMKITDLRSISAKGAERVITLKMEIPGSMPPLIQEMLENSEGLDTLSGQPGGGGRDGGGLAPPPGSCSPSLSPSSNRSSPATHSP
In short: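 HepG2 cells transiently transfected with multiplexed reporter units under cis (DR5 RARE) promoters, so endogenous transcription factor activity is measured. After 24 h compound exposure, reporter mRNA is quantified by RT-PCR with fluorescent labelling and capillary electrophoresis; bidirectional fitting versus DMSO.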

Measured: AC50

COC(=O)OC
not listed: [15] | [16] | [17] | [18] | [19]
inactive: all other assays above

OC[C@H]1O[C@H](O[C@]2(CCl)O[C@H](CCl)[C@@H](O)[C@@H]2O)[C@H](O)[C@@H](O)[C@H]1Cl
not listed: [14] | [18] | [19]
inactive: all other assays above

O=C(OCc1ccccc1)C(=O)OCc1ccccc1
not listed: [4] | [14] | [19]
inactive: all other assays above

CNCCCC12CCC(c3ccccc31)c1ccccc12
active: [3] 11.1 µM | [17] 15.7 µM | [14] 15.7 µM
not listed: [5] | [10] | [16] | [19]
inactive: all other assays above

CC(C)=CCCC(C)CC=O (stereo not given)
not listed: [5] | [9] | [13] | [17] | [18] | [19]
inactive: all other assays above

CC(CCO)CCCC(C)(C)O (stereo not given)
not listed: [4] | [11] | [12] | [18] | [19]
inactive: all other assays above

CC(C)(COC(=O)c1ccccc1)COC(=O)c1ccccc1
not listed: [16] | [18] | [19]
inactive: all other assays above

COc1cc(C=O)ccc1OC(=O)C(C)C
not listed: [4] | [15] | [17] | [18]
inactive: all other assays above

O=C[C@H](O)[C@H](O)[C@H](O)CO
not listed: [10] | [14] | [18]
inactive: all other assays above
